In the library only some 4.6% were active in any assay of this set; here they are far more common.
D1 antagonist – human D1 dopamine receptor antagonism; P21728; HEK293 TREx D1 cells, calcium flux, dopamine EC80; active compounds read low; activity change, negative = inhibition, % at 10 µM; 360,000 compounds, 3.2% hits; in the data active means activity change below about -30%
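Using tetracycline-induced force-coupled D1 Hek293 cells and a calcium dye, signals were followed for 180 s after compound, then for 180 s after EC80 dopamine, to detect inhibitors.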
TRHR agonist – activates the human TRH receptor | P34981 | TRHR cells, calcium flux fluo-8, FDSS agonist mode | activation, % at 2 µM | 360,000 compounds, 0.18% hits | AID 493084
Target sequence (P34981 whole entry, looked up): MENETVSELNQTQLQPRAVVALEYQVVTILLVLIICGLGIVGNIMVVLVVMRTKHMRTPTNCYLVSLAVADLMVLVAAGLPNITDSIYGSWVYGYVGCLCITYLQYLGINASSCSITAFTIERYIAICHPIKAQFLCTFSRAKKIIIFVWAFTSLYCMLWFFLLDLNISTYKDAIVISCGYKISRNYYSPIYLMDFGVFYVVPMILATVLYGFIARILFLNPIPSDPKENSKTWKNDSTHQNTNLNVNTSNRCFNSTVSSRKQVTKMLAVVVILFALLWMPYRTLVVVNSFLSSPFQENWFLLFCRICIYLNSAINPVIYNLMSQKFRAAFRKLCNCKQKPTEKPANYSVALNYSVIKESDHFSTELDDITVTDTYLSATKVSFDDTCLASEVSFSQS
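Read-out: compound-evoked intracellular calcium rise in TRHR cells, fluo-8 dye, kinetic FDSS fluorescence at 1 s/cycle following a 10-cycle baseline. Cells cultured overnight before dye loading (30 min–1.5 h, RT).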
D1 ag – activates the human D1 dopamine receptor | 360,000 compounds, 1% hits | P21728 | activation, % at 2 µM | HEK293 T-REx D1 cells, calcium flux, agonist mode
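Inducible HEK293 T-REx D1 cells, force-coupled to calcium signalling, were plated at 4000 cells/well with tetracycline and held overnight at 30 C. After no-wash calcium dye loading, compound-evoked calcium rise over 180 s flagged agonists.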
D1 potentiator – enhances dopamine response at the human D1 receptor. P21728. HEK293 TREx D1 cells, calcium flux, dopamine EC20 potentiation. potentiation, % at 10 µM. 360,000 compounds, 0.036% hits; in the data active means potentiation above about 30%
TRHR enhancer – TRH receptor (human) allosteric enhancement. P34981. TRHR cells, fluo-8 calcium fluorescence, EC20 TRH enhancement. AID 493056. 360,000 compounds, 0.66% hits. enhancement, % at 2 µM; in the data active means enhancement above about 30%
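TRHR-expressing cells loaded with fluo-8 calcium dye were read kinetically (ex 480/em 530) during compound addition, then stimulated with an EC20 of TRH (10 nM final). Enhancement of the Gq-mediated intracellular calcium response was scored.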
Of the large screens only hits and unclear results are named; the others gave an inactive call. Unless noted, no stated cut-off is given here; in the data, active means activation above about 30%; inactive means the rest.

O=C(Cn1c(=O)n(-c2ccc(F)cc2)c(=O)c2sc3ccccc3c21)NC1CCCCC1	none
CCNC(=S)N(Cc1cc2cc(C)cc(C)c2[nH]c1=O)C1CCCC1	D1 antagonist -47.1
CCc1ccc(NC(=O)c2sc3nc(C)cc(C)c3c2NC(=O)c2ccccc2OC)cc1	TRHR enhancer 39.9
CCOC(=O)C1CCN(S(=O)(=O)Cc2ccccc2)CC1	none
O=C(Cc1ccccc1)Nc1ccc(Br)c(Cl)c1	D1 antagonist -55
COc1ccc(-c2noc(COc3ccc4ccccc4c3Br)n2)cc1OC	none
Cc1ccc(C)c(OCCCCn2cnc3ccccc3c2=O)c1	D1 ag 39.4
COC(=O)/C=C/S(=O)(=O)c1ccc(NC(C)=O)cc1	TRHR enhancer 33
CCCCNCC#CCOc1cc(C)ccc1C(C)C	D1 ag 87
CCc1ccc(-c2nn(CC(=O)NCc3ccccc3)c3c2cnc2ccc(C)cc23)cc1	none
CC(C)[C@H](NC(=O)OCc1ccccc1)C(=O)OCC(=O)NCCc1ccccc1	none
COCCNC(=O)C1CC2Cn3c(nc4cc(C)c(C)cc43)C2N1C (stereo unspecified)	D1 antagonist -78
COc1ccc(C(=O)Nc2cccc(C(=O)N/N=C/c3ccc(OC)cc3OC)c2)cc1	D1 antagonist -48
CC(=O)Nc1ccc(S(=O)(=O)N2CCC(c3ccncc3)CC2)cc1	D1 antagonist -37.2
CCC(C)NCCOc1ccc(C(C)(C)c2ccccc2)cc1 (stereo unspecified)	D1 ag 72
COc1ccccc1N1CCN(c2ccc(N3C(=O)CCC3=O)cc2[N+](=O)[O-])CC1	D1 antagonist -44
COc1cccc(CNC(C)(C)CO)c1OCc1ccc(Cl)cc1	none (no result: D1 potentiator)
COc1ccccc1NC(=O)COC(=O)Cc1c[nH]c2ccccc12	none
CC(C)C(=O)N1c2ncnn2C2(CCCCC2)[C@@H]2CCCC[C@@H]21	none
Cc1ccc2scc(N3CCN(c4ccccc4)CC3)c(=O)c2c1	none
CCOC(=O)N[C@H](Cc1c[nH]c2ccccc12)C(=O)Nc1cccc(Cl)c1	D1 antagonist -40.7
CC1CCCC(C)N1C(=O)COC(=O)CNC(=O)c1ccc(Cl)cc1Cl (stereo unspecified)	TRHR enhancer 33.5
COc1ccccc1NC(=O)Cn1c(=O)n(Cc2nc(C)no2)c(=O)c2cc3c(cc21)OCO3	none
COc1cccc(C(=O)Nc2ccc(-c3nc4ccccc4s3)cc2Cl)c1	none
COc1ccc(NC(=O)NC2CCCc3ccccc32)cc1OC (stereo unspecified)	none
O=C(NC1CCCC1)c1cc(-c2ccccc2O)on1	none
Cc1ccc(CNS(=O)(=O)c2cc(Br)cc3c2N(C(=O)C2CC2)CC3)cc1	none
S=C(NCc1cccnc1)Nc1ccc(Cl)c(Cl)c1	D1 antagonist -46
COC(=O)c1ccccc1NC(=O)CN1C(=O)COc2ccccc21	none
Brc1ccc(NC2=Nc3ccccc3CC2)cc1	D1 antagonist -30.0
Cc1cccc(CNC(=O)C2CCN(c3nn4cc(-c5ccc(F)cc5)nc4s3)CC2)c1	none
COc1cccc(C2Nc3ccccc3NC3=C2C(=O)CC(C)(C)C3)c1OC (stereo unspecified)	TRHR enhancer 35
CCC(C)NC(=O)Cn1ccc2cc(S(=O)(=O)N3CCCCC3)ccc21 (stereo unspecified)	none
CCOc1ccc(NC(=S)N(CCCN2CCCC2)Cc2cccn2Cc2ccc(Cl)cc2)cc1	D1 antagonist -48
O=C(CSc1nnc(Cn2nnc3ccccc32)o1)N(Cc1ccc(F)cc1)c1ccccc1	D1 antagonist -41
CN(CCC1CCOCC1)C(=O)CC1C(=O)NCCN1Cc1c(F)cccc1Cl (stereo unspecified)	D1 antagonist -52
CC(C)(C)c1ccc(OCCNCc2ccccc2)cc1	D1 ag 43
CCOc1ccc(NC(=O)CN(C)S(=O)(=O)c2ccc3[nH]c4c(c3c2)CCCC4)cc1	none
COc1cccc2sc(N(Cc3cccnc3)C(=O)COc3ccccc3)nc12	none (no result: D1 antagonist)
O=C(Cc1cccc(C(F)(F)F)c1)Nc1cccc(S(=O)(=O)N2CCCC2)c1	D1 antagonist -41
O=[N+]([O-])c1ccc(/C=N/NC(=S)Nc2ccccc2)o1	none
O=C(Cc1ccccc1)N/N=C/c1cccs1	none
CCCCn1c(C)cc2c(c1=O)[C@H]1O[C@](CCCCN3C(=O)c4ccccc4C3=O)(Cc3ccccc31)O2	none
O=C(N/N=C/c1cc([N+](=O)[O-])cc(Br)c1O)C12CC3CCC(CC(C3)C1)C2	D1 antagonist -32, D1 ag 122
COc1ccccc1-n1c(SCC(N)=O)nnc1-c1ccc(S(=O)(=O)N2CCCCC2)cc1	none
CCOC(=O)Cn1c(=O)oc2cc(S(=O)(=O)NCCc3ccc(C)cc3)ccc21	none
Cc1cc(Br)ccc1NC(=O)CSc1c2c(nc3ccccc13)CCC2	none
FC(F)Oc1cccc(NC(=S)N2CCN(c3ccccn3)CC2)c1	D1 antagonist -71
O=C(CCNC(=O)c1ccco1)Nc1ccc(OC(F)F)c(Cl)c1	D1 antagonist -31
CCC(C)NC(=O)c1cn(CC)c2ccc(S(=O)(=O)N3CCc4ccccc4C3)cc2c1=O (stereo unspecified)	none
COc1ccccc1NS(=O)(=O)c1ccc(Cl)c(NC(=S)NC(=O)C2CCCC2)c1	none
Fc1ccccc1Nc1c2c(nc3ccccc13)CCC2	D1 antagonist -33.5
Cc1ccc(-c2c(C(=O)NCCc3ccccc3)oc(=O)c3ccccc23)cc1	none
COc1ccc(S(=O)(=O)N2CCN(Cc3cccc(Cl)c3)CC2)cc1	D1 antagonist -39
Cc1ccccc1N=Nc1c(N)n[nH]c1N	none
Cc1c(NC(=O)c2ccc(N3CCC(C)CC3)c([N+](=O)[O-])c2)cccc1-c1nc2ccccc2o1	none
COc1ccc(C(C)=O)cc1COC(=O)c1c(C)noc1C	D1 antagonist -44
Cc1cc(=O)oc2cc(OC(=O)c3cncc(Br)c3)ccc12	D1 antagonist -45
COc1ccc(O)c(C(=O)c2cnc3c(c2)c(C)nn3C)c1	none
COc1cccc(CC(=O)OC(C)C(=O)Nc2ccc(Cl)cn2)c1 (stereo unspecified)	D1 antagonist -35
CCOc1ccc(CNC(=O)C2CCN(C(=O)N3CC(C)Oc4ccccc43)CC2)cc1 (stereo unspecified)	D1 antagonist -38
